Screens (PubChem BioAssay)
Sm TGR inh: S. mansoni TGR enzyme inhibition; hit rate 3% among 360,000; AID 485364; Potency, µM (series often up to 114 µM), without a hit: top-dose activity change, negative = inhibition, actives largely listed as inhibitors; purified TGR, DTNB reduction, TNB absorbance 405 nm; Q962Y6; also: potency is read from the fitted curve at half-maximal effect; % is scaled to controls: 0 for no effect and ±100 for the full control effect; nearly all actives have a fitted effect of over 60% in size
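Kinetic colorimetric format: TGR-catalysed, NADPH-driven DTNB reduction monitored via TNB absorbance. Enzyme dispensed at 20 nM; compound exposure 15 min at room temperature before reaction start.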
LmPK inhibitor: LmPK (Leishmania mexicana) enzyme inhibition. purified LmPK, Kinase-Glo ATP luminescence, 1 h. Potency, µM (top dose mostly 57.5 µM), inactives show top-dose activity change, negative = inhibition, actives largely listed as inhibitors. hit rate 0.37% among 290,000. AID 1721; also: potency is read from the fitted curve at half-maximal effect; % is scaled to controls: 0 for no effect and ±100 for the full control effect
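qHTS format; LmPK 0.1 nM; substrates PEP 0.5 mM and ADP 0.1 mM. One-hour room-temperature incubation, then coupled luciferase luminescence; 0.5 nM enzyme wells mark activation.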
Giardia FBPA inh: Giardia lamblia aldolase inhibition; Potency, µM (doses to about 59.6 µM), inactives show at the highest dose activity, negative = inhibition, most hits filed as inhibitors; hit rate 0.71% among 290,000; purified Giardia FBPA; A8B2U2; also: potency is read from the fitted curve at half-maximal effect; % is scaled to controls: 0 for no effect and ±100 for the full control effect; nearly all actives have a fitted effect of over 55% in size
Target sequence (A8B2U2 whole entry, looked up): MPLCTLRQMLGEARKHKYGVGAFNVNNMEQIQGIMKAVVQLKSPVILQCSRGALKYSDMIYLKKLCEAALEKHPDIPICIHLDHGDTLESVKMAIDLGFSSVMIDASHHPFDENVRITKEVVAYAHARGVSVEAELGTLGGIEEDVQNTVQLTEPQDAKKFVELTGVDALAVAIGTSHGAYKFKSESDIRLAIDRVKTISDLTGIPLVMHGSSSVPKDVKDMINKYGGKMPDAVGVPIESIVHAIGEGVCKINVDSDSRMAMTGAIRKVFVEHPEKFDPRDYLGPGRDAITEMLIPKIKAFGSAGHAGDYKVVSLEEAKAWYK
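40 nM FBPA preincubated 10 min at RT with compound (up to 57.5 uM final), then substrate plus GAPDH/TPI/NAD/arsenate coupling and diaphorase/resazurin added. Fluorescence read after 20 min at RT, 525/598 nm.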
CHX counter: counter-screen for Shiga toxin inhibitors: cycloheximide protein synthesis inhibition. cell reporter, cycloheximide protein synthesis inhibition counterscreen. max response, %. hit rate 12% among 300,000. AID 2314; in the data active = max response mostly above about 13%, no sharp cut-off; inactive = mostly below about 14%; also: read at 38.3 µM for the half of the compounds with a filed dose; 0% is about no effect
Shiga toxin inh: blocks Shiga toxin action in Vero cells; Vero cells, Shiga toxin protein synthesis inhibition reporter; inhibition, % at 38.7 µM; hit rate 9.2% among 290,000; in the data active = inhibition mostly above about 28%, no sharp cut-off; inactive = mostly below about 43%; also: 0% is about no effect
TbPYK inhibitor: inhibitors of Trypanosoma brucei pyruvate kinase | TbPYK enzyme, Kinase-Glo Plus ATP luminescence, 45 min | hit rate 0.12% among 410,000 | Q57TT1 | Potency, µM (highest dose often 76.8 µM), for inactives: at the top dose activity, negative = inhibition, actives largely listed as inhibitors; also: potency is read from the fitted curve at half-maximal effect; % is scaled to controls: 0 for no effect and ±100 for the full control effect; nearly all actives have a fitted effect of over 50% in size
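Enzyme and substrate buffer are dispensed first and compound is pin-transferred. ADP at 130 uM final then starts the reaction, which runs 45 min at room temperature. Detection reagent is added for 10 min before luminescence is imaged.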
Starred values were filed as active, the others as inactive. This is one part of a sample in which hits are shown more often than they occur. Unless noted, calls follow the shape of the dose curve; as a rule, active = well fitted curve in the direction sought with a large enough effect; inconclusive = small, poorly fitted or top-dose-only effect, or another doubt; inactive = no such curve, though single readings can be large; an effect the other way counts as inactive or inconclusive.

`CCCSCCCNC(=O)c1ccc2c(c1)nc1n2CCCCC1` gave Sm TGR inh -8% and TbPYK inhibitor -6%.
O=[N+]([O-])/C(C(Cl)=C(Cl)Cl)=C(\Nc1ccc(F)cc1)n1cncn1 was read as Sm TGR inh 8.9µM*, LmPK inhibitor 0%, Giardia FBPA inh inconclusive, CHX counter 0 and Shiga toxin inh 15.
`CCOC(=O)Nc1nc(-c2ccc(Cl)cc2Cl)cs1` gave Sm TGR inh -3%, LmPK inhibitor -4%, Giardia FBPA inh 7%, CHX counter 24*, Shiga toxin inh 78* and TbPYK inhibitor -6%.
CC(C)C[C@H]1CNC(=S)N1CC1CCN(CCCC2CCCC2)CC1 was read as TbPYK inhibitor -4%.
Screening O=C(CSc1nc(-c2ccccc2)cs1)N1CCN(C(=O)c2ccco2)CC1 returned Sm TGR inh -33%, LmPK inhibitor 6%, Giardia FBPA inh 5%, CHX counter 18*, Shiga toxin inh 13 and TbPYK inhibitor -1%.
Screening CCOC(=O)c1cnc(SCC(=O)c2ccc(C)cc2)nc1N returned Sm TGR inh 2%, LmPK inhibitor 8%, Giardia FBPA inh -1%, CHX counter -3, Shiga toxin inh -2 and TbPYK inhibitor 0%.
O=C(O)c1ccc(-c2cccc([N+](=O)[O-])c2)o1 was read as Sm TGR inh 35µM*, LmPK inhibitor 3%, Giardia FBPA inh 11%, CHX counter 5, Shiga toxin inh 22 and TbPYK inhibitor -1%.
`COc1ccccc1-c1ccc2ncnc(N(C)C)c2c1` gave Giardia FBPA inh -13%.
COc1cccc(C(=O)NC(=S)Nc2ccc(Cl)c(C(=O)O)c2)c1 was read as Sm TGR inh 32µM*, LmPK inhibitor -2%, Giardia FBPA inh inconclusive, CHX counter 6, Shiga toxin inh 28 and TbPYK inhibitor -2%.
CC1CCCCC1NC(=S)NC(=O)c1sc2ccccc2c1Cl (configuration not stated) was read as Sm TGR inh 8%, LmPK inhibitor 9%, Giardia FBPA inh -12%, CHX counter 12*, Shiga toxin inh -7 and TbPYK inhibitor -8%.
COc1ccc2c(=O)c3c(=O)n(Cc4ccco4)c(-c4cc(OC)c(OC)c(OC)c4)nc3oc2c1 was read as Sm TGR inh inconclusive, LmPK inhibitor -3%, Giardia FBPA inh -1%, CHX counter 1, Shiga toxin inh 14 and TbPYK inhibitor 5%.
`Cc1ccc(-n2nc3ccc(NC(=O)c4oc5ccc(C)cc5c4C)cc3n2)cc1` gave Sm TGR inh 5% and TbPYK inhibitor 0%.
CS(=O)(=O)c1ccc2nc(NC(=O)C3COc4ccccc4O3)sc2c1 (configuration not stated) was read as Sm TGR inh inconclusive, LmPK inhibitor -1%, Giardia FBPA inh -5%, CHX counter 25*, Shiga toxin inh 38 and TbPYK inhibitor -6%.
O=C(Nc1ccncc1)C1CCN(S(=O)(=O)c2c(Cl)cccc2Cl)CC1 was read as Sm TGR inh -1% and TbPYK inhibitor -4%.
For N#CC1=C2SC=C(c3ccc(Br)cc3)N2CCCC1=O the results were Sm TGR inh 8%, LmPK inhibitor -7%, Giardia FBPA inh -11%, CHX counter 44*, Shiga toxin inh 118* and TbPYK inhibitor 10%.
C/C(=N\Nc1ncc(Cl)cc1Cl)c1ccccn1 was read as Sm TGR inh -33%, LmPK inhibitor inconclusive, Giardia FBPA inh -14%, CHX counter 43*, Shiga toxin inh 119* and TbPYK inhibitor -20%.
`COc1cccc(C(=O)Nc2ccc(-c3nnc(-c4ccco4)o3)cc2)c1` gave Sm TGR inh -1%, LmPK inhibitor 1%, Giardia FBPA inh 0%, CHX counter 17*, Shiga toxin inh 57 and TbPYK inhibitor 1%.
